Reference: ChEMBL document CHEMBL3988442, “University of Dundee, Small-Polar-MMV Screening Library” (2021)
Hit rate of the full screen: of about 48,000 compounds, about 13,000 (27%) showed an effect of 50% or more. This is one part of the list.

system: Wolbachia pipientis; assay: Anti-Wolbachia Cell-Based Screen; format: functional; set-up: scale not given: in the data most compounds retested in dose-response had high values; conditions: 5 µM

| Structure (SMILES) | Percent Effect |
| --- | --- |
| CC(=O)Nc1ncc(S(=O)(=O)N2CCOCC2)s1 | -0.8414% |
| COCC(=O)N1CC[C@H]2OCC[C@@]2(c2nc(C)no2)C1 | 6.759% |
| CN(C)C(=O)c1cccc(NC(=O)Cc2cc(F)ccc2F)n1 | -6.771% |
| Cc1nc(C)n(CC2CN(CCCOc3ccccc3)CCO2)n1 (stereo not given) | 117% |
| Cn1cc(C2CCCN2C(=O)c2ccc(Br)o2)cn1 (stereo not given) | -1.087% |
| CCC[C@H]1CN(CCS(C)(=O)=O)C[C@@H]1NC(=O)c1ccn(C)n1 | -3.531% |
| CN(CC(N)=O)Cc1c(Cl)ccc2cccnc12 | 1.669% |
| Cc1ccc(C(=O)N2CCN(C(=O)Nc3ccccn3)CC2)o1 | 12.27% |
| Cc1nnsc1C(=O)N1CC[C@H](c2ccccc2)[C@@H]2[C@H]1CCCCN2C | 109% |
| COCCNC(=O)NCCS(=O)(=O)N1CCN(c2cccc(C)c2)CC1 | 9.148% |
| CCOC(=O)C1CCN(C(=O)CN2CCCC2Cc2ccccc2)CC1 (stereo not given) | -0.766% |
| Cc1cnn(CCNCc2csc(-c3cccs3)n2)c1 | -4.856% |
| COc1ccc2c(c1)CN(Cc1ccco1)C(=O)CCN2 | 81.17% |
| Cc1nn(C)c(Cl)c1C1CCCN1C(=O)c1ccc(O)nc1 (stereo not given) | 94.29% |
| Cn1ncc2c1C(COCC1CC1)CN(Cc1ccsc1)C2 (stereo not given) | 99.94% |
| CCS(=O)(=O)NCCNCc1cc(F)ccc1Br | 5.201% |
| Nc1cc(CCC2CN(Cc3ccc4c(c3)OCCO4)CCO2)ccn1 (stereo not given) | 90.24% |
| CN(C)CCN(C)S(=O)(=O)CC1CCOCC1 | 3.137% |
| CN(CC(C)(C)O)C(=O)Nc1ccc(F)c(-n2cccc2)c1 | 2.422% |
| OCc1ccc(CN2CCC(n3cc(-c4ccc(F)cc4)nn3)CC2)o1 | -0.1205% |
| Cc1ccccc1CS(=O)(=O)NCCCN1CCCC1 | -20.74% |
| c1cc(-c2noc([C@@H]3CCCN3CC3CC3)n2)cc(N2CCCC2)n1 | 1.663% |
| Cc1cc(NC(=O)CN2CCn3c(nnc3-c3ccccc3)C2)no1 | 6.417% |
| Cc1cc(N(C)C)nc(C2(C)CCCN2CC(N)=O)n1 (stereo not given) | 87.15% |
| Cc1cc(CN2Cc3ccccc3CC2c2nnc(C)o2)no1 (stereo not given) | 108.3% |
| CN(C)C(=O)c1cccc(NC(=O)c2cnn(C)c2)c1 | -1.797% |
| CN1CCC(N2CCC(C(=O)N(C)C)CC2)CC1.O=C(O)C(F)(F)F.O=C(O)C(F)(F)F | 107.5% |
| Cc1[nH]ncc1C(C)NCc1ccc(F)cc1 (stereo not given) | -5.411% |

| Structure (SMILES) | Percent Effect |
| --- | --- |
| COc1cccc(COCC(=O)N2CCCC(n3ccnc3C)C2)c1 (stereo not given) | -4.06% |
| O=C(NCC(O)c1ccsc1)c1sccc1OC(F)F (stereo not given) | -10.31% |
| CC(C)CN1C[C@H]2C[C@H](C(=O)NC3CCC3)[C@@H](C1)O2.O=C(O)C(F)(F)F | 89.64% |
| Cc1cc(=O)n2c(n1)SCC2CC(=O)NCc1cc(-c2ccco2)on1 (stereo not given) | 1.39% |
| c1ccc(CN2CCC(CNc3ncnc4c3CCNCC4)CC2)cc1 | 97.41% |
| CN(C)C(=O)CO[C@H]1CN(Cc2ccsc2)[C@@H]2COC[C@H]12.O=C(O)C(F)(F)F | 92.71% |
| CC(C)OC(=O)c1ccc(Cl)c(NC(=O)NCCN2CCOCC2)c1 | -2.134% |
| CN(C)CCNc1cc(-c2ncccc2C(F)(F)F)c2cc[nH]c2n1 | -6.362% |
| Cc1noc(C)c1CN1Cc2cnn(C)c2C(COCC2CC2)C1.O=C(O)C(F)(F)F.O=C(O)C(F)(F)F (stereo not given) | -11.34% |
| CCCc1n[nH]c(C2CN(C(=O)CCn3ccccc3=O)CCO2)n1 (stereo not given) | 104.2% |
| CCc1nc(C2CCCN2c2ncc(Br)cn2)no1 (stereo not given) | -1.956% |
| COC(=O)c1ccc(OCC(=O)N(C)Cc2ccsc2)c(OC)c1 | 0.9882% |
| Cn1cccc(NC(=O)N2CCC(Cc3ccccc3)C2)c1=O (stereo not given) | 25.6% |
| CN(C)c1ncc(I)c(C2CCCN2C)n1.Cl (stereo not given) | 88.04% |
| CC(=O)Nc1ccc(F)c(S(=O)(=O)NC(C)(C)C)c1 | -3.757% |
| Cc1nc(CN2CCCC(CCc3c(F)cccc3F)C2)c[nH]1 (stereo not given) | 27.92% |
| Cl.O=C(NCC1CCC2(CCNCC2)CO1)c1ccno1 (stereo not given) | -17.95% |
| COc1cccc(C(=O)N2CCN(CC(O)c3ccccc3)CC2)c1 (stereo not given) | 2.631% |
| O=C(O)C(F)(F)F.O=C(c1cccs1)N1CCOCC2(C1)CN(c1cccnc1)C(=O)CO2 (stereo not given) | 114.5% |
| CNS(=O)(=O)CC(=O)N1CCC(c2ccc(F)c(F)c2)CC1 | -2.799% |
| CC(CN1CCN(C)CC1)NC(=O)c1cc(Cl)c2c(c1)OCO2 (stereo not given) | -52.56% |
| O=c1[nH]nc2c(N3CCC(NC4CCOCC4)CC3)nccn12 | 113.4% |
| CCN(CCc1nc2cc(C)ccc2[nH]1)C(=O)[C@@H](N)Cc1c[nH]cn1 | -4.555% |
| CCc1ncc(C(=O)NCC2CCN(Cc3ccncc3)CC2)cn1 | -2.292% |
| Cc1cc(CN2CCC(C3CCN(Cc4cccnc4)CC3)C2)[nH]n1 (stereo not given) | -58.7% |
| CN(C)Cc1nnc(C(=O)N(C)Cc2ccc(F)cc2)o1 | -46.46% |
| CC(C)(C)CC1CCCN1Cc1nc(-c2ccco2)no1 (stereo not given) | 1.615% |
